Bioassay records as filed in PubChem BioAssay.
PREPL inhibitor: human PREPL enzyme inhibition | recombinant PREPL, fluorescence polarization activity-based probe | inhibition, % at 5.96 µM | 0.68% of 320,000 active; in the data active means inhibition above about 43%;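 further: 0% = enzyme with DMSO and 100% = wells lacking enzyme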
LYPLA1 inh: LYPLA1 (human) inhibition in PME1 counter-screen | AID 2174 | O75608 | inhibition, % at 5.9 µM | recombinant LYPLA1, FP-Rh probe fluorescence polarization | 0.16% of 320,000 active;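 active means inhibition above the mean of all tested compounds plus 3 SD, set per campaign, cut at about 14% in these data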;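 further: inhibitors block serine hydrolase probe labeling of LYPLA1 so polarization falls; 0% = enzyme with DMSO and 100% = wells lacking LYPLA1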
Target sequence (O75608 whole entry, looked up): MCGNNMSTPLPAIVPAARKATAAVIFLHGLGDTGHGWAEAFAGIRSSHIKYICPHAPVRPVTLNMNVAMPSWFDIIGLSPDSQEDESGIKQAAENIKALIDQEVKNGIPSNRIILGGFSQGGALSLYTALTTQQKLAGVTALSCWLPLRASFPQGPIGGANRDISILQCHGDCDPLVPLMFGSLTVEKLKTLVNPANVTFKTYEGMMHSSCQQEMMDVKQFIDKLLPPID
GSTO1 counter: counter-screen for RBBP9 inhibitors: inhibitors of human GSTO1. P78417. recombinant GSTO1, activity-based probe fluorescence polarization. inhibition, % at 5.96 µM. 1.1% of 300,000 active. AID 1974;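 active means inhibition above the campaign mean inhibition plus 3 SD, cut at about 35% in these data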;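 further: 0% = GSTO1-1 with DMSO and 100% = wells lacking GSTO1-1 enzyme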
PME-1 inh: PME-1 (human) inhibition; recombinant PME-1, FP-Rh probe fluorescence polarization; AID 2130; inhibition, % at 5.9 µM; Q9Y570; 0.53% of 320,000 active;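 active means inhibition above the campaign mean of all compounds plus 3 SD, cut at about 26% in these data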;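 further: competitive labeling of PME-1 active site by serine hydrolase directed probe; 0% = PME-1 with DMSO and 100% = wells lacking PME-1 enzyme; inhibitors block probe labeling so polarization falls and inhibition rises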
LYPLA2 inh: counter-screen for PME1 inhibitors: inhibitors of human LYPLA2. O95372. recombinant LYPLA2, FP-Rh probe fluorescence polarization. inhibition, % at 5.9 µM. 0.38% of 320,000 active. AID 2177;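 active means inhibition above the screen-wide mean plus 3 SD, limit set per campaign, cut at about 26% in these data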;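 further: 0% = LYPLA2 with DMSO and 100% = wells lacking LYPLA2 enzyme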
Target sequence (O95372 whole entry, looked up): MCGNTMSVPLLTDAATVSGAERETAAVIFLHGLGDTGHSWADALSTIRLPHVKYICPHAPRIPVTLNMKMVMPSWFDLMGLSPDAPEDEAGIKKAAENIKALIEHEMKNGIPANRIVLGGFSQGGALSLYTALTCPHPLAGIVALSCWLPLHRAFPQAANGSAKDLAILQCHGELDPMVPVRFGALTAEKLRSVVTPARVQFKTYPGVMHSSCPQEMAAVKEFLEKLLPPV
Fam108B inh: counter-screen for RBBP9 inhibitors: inhibitors of mouse Fam108B. 0.33% of 300,000 active. AID 1947. inhibition, % at 9.51 µM. recombinant Fam108B, FP-Rh probe fluorescence polarization;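 active means inhibition above the screen mean inhibition plus 3 SD, computed separately per campaign, cut at about 18% in these data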;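 further: inhibitors lower polarization as less probe binds the enzyme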
LYPLA2 confirm: LYPLA2 (human) inhibition, confirmation counter-screen; shares compounds with LYPLA2 inh; recombinant LYPLA2, FP-Rh probe fluorescence polarization; inhibition, % at 5.9 µM; 72% of 1,100 active;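 active means mean inhibition across replicates above the hit cutoff set in the primary screen, cut at about 26% in these data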;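 further: blocked labeling of the enzyme by serine hydrolase FP-Rh probe lowers polarization; 0% = enzyme with DMSO and 100% = wells lacking LYPLA2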
LYPLA2 ABPP: blocks human acyl-protein thioesterase 2 in gel ABPP; shares compounds with LYPLA2 inh; rhLYPLA2 in mouse brain proteome, gel ABPP FP-Rh; inhibition, % at 20 µM; 30% of 150 active; AID 652029;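 active means inhibition of LYPLA2 enzyme probe labeling above about 50%, limit read from the data; inactive means inhibition below that limit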;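 further: loss of FP-Rh probe labeling of the LYPLA2 gel band measured as band density; 0% = DMSO only control band and 100% = blank gel background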
Numbers without * were called inactive; · = no result given. An excerpt weighted towards active compounds, which were near 1.9% of everything screened.

SMILES	PREPL inhibitor	LYPLA1 inh	GSTO1 counter	PME-1 inh	LYPLA2 inh	Fam108B inh	LYPLA2 confirm	others
O=C(CCC(=O)N1CCN(c2ccccn2)CC1)c1ccc(Cl)s1	2	0	·	3	-5	·	·
Cc1cccc(Nc2c([N+](=O)[O-])cc(C(=O)N3CC(=O)Nc4ccccc43)cc2[N+](=O)[O-])c1	-47	-3	5	6	32*	5	38*
CCCOc1ccc(N2C(=O)CC(N3CCN(c4ccc([N+](=O)[O-])cc4)CC3)C2=O)cc1 (stereo not given)	25	2	-1	6	35*	-5	36*
O=C(NCc1ccco1)c1ccc2[nH]c(=O)c(=O)[nH]c2c1	2	6	-10	12	28*	4	0
CCOc1ccc(N=NC2C(=O)N(C(N)=S)N=C2C)cc1 (stereo not given)	13	3	-6	-1	9	16	·
Cc1c(S(=O)(=O)NC2CCCCC2)c(=O)n(C)c(=O)n1C	-2	1	-4	-5	-4	-5	·
CNC(=S)NNC(=O)c1oc2nc(-c3ccccc3)cc(C)c2c1N	3	-2	3	-4	7	0	·
COc1ccc(NS(=O)(=O)c2ccc(OC)c(NC(=O)CCC3CCCC3)c2)cc1	1	-7	13	-5	-8	2	·
Cc1nc(-c2ccc(S(=O)(=O)N3CCCN(CCc4ccccc4)CC3)s2)cs1	-16	8	2	2	61*	0	68*	LYPLA2 ABPP=50*
O=[N+]([O-])c1cc(Cl)ccc1Oc1ccc(-c2nnco2)cc1	13	7	-3	12	27*	-4	28*
O=C(Nc1ccc(Oc2ccccc2)cc1)C1CCN(c2c3c(nc4ncnn24)CCC3)CC1	9	-2	-4	-1	28*	-1	22
O=C(Nc1ccc2c(c1)nc1n2CCN(Cc2ccccc2)C1)c1cccs1	6	-10	-11	1	-3	-2	·
CCOc1ccccc1CNC(=O)c1c([N+](=O)[O-])c(C)nn1C	20	2	3	4	-3	0	·
O=C(NNc1ccccc1[N+](=O)[O-])Nc1ccccc1	15	2	3	3	28*	1	17
O=C(NNc1ccccc1[N+](=O)[O-])Nc1ccc(Cl)c(Cl)c1	41	-10	-5	-5	49*	-13	44*
COc1ccc(Nc2ccccc2N)cc1	2	-15	-67	-32	-28	-24	·
Cc1noc(C)c1NC(=O)N(C)C[C@@H]1Oc2ccc(NS(=O)(=O)c3c(C)noc3C)cc2C(=O)N([C@H](C)CO)C[C@H]1C	-4	·	·	·	·	·	·
Cc1cc2c(NC(=O)Nc3ccccc3)cccc2nn1	13	-5	13	0	35*	-1	36*
CCCCCn1c(CN2CCN(Cc3ccccc3)CC2)nc2c1c(=O)n(C)c(=O)n2C	19	-1	3	0	-3	0	·
CSc1ccccc1NC(=O)COC(=O)c1ccccc1O	22	-2	4	0	0	0	·
Cc1[nH]c(C)c(S(=O)(=O)NCC(C)c2ccccc2)c1C(=O)N1CCCCC1 (stereo not given)	11	0	1	-9	0	2	·
COc1cccc(NC(=O)CCC2CCN(C(=O)c3ccc(C(C)=O)s3)CC2)c1	3	1	-7	6	27*	-2	32*
CC(=O)c1ccc(N2CCN(C(=O)C3CCN(S(=O)(=O)c4ccc5c(c4)CC(C)N5C(C)=O)CC3)CC2)cc1 (stereo not given)	3	1	2	2	74*	-8	73*	LYPLA2 ABPP=64*
COc1cc(/C=N/NC(=O)/C(=C\c2ccc([N+](=O)[O-])cc2)NC(=O)c2ccccc2)cc(OC)c1O	20	-2	18	5	39*	3	42*
COc1ccccc1CC(=O)N1CCC(n2nccc2NC(=O)C2CCOC2)CC1 (stereo not given)	7	0	1	7	-1	2	·
